In PubChem BioAssay AID2314 (National Center for Advancing Translational Sciences (NCATS), 2010) one finds max response data, which are given here for 93 molecules.

The campaign covered roughly 300,000 compounds. About 37,000 (12%) were called active. Rule as the data show it: active = max response mostly above about 13% (no sharp cut-off); inactive = mostly below about 14%. What follows is part of a selection rich in actives, with near analogues and random picks from the rest.

This assay is described as follows: Cycloheximide Counterscreen for Small Molecule Inhibitors of Shiga Toxin. Also: read at 38.3 µM for the half of the compounds with a filed dose; 0% is about no effect. To be noted: cell reporter, cycloheximide protein synthesis inhibition counterscreen; stronger effect = higher value. A general note: A counterscreen serves to expose hits that act by an unwanted route or on another target.
Regarding `COC(=O)[C@@H]1CCCN1C(=O)c1cc(COc2cccc3cccnc23)on1`, the max response is -3.11% (inactive). To `O=C(OCC(=O)N1CCN(C(=O)c2ccco2)CC1)c1cccc(O)c1` belongs 5.85% (active). To `CC(C)C[C@H](NC(=O)N1CCn2c1nc1ccccc12)C(=O)NC1CC1` belongs -12.6% (inactive); to `NC(=O)CC(NC(=O)Cc1cccc2ccccc12)c1ccc(NCc2cc(F)ccc2F)c([N+](=O)[O-])c1` (stereo not drawn), -1.72% (inactive); to `O=C(Nc1ccc([N+](=O)[O-])cc1)OCCc1ccccn1`, 19% (active). The same measure for `COC(=O)c1ccc(NC(=O)CSc2nc(N)c(NC(=O)c3ccc(Br)o3)c(=O)[nH]2)cc1`: 9.86% (inactive); for `O=C(NC1CCN(Cc2ccccc2)CC1)c1ccc(Oc2cc(Cl)cc(Cl)c2)o1`: -0.55% (inactive). `COc1ccccc1N1CCC(N2CCN(CC(C)(C)C)C(CCO)C2)CC1` (stereo not drawn): the max response was 1.35% (inactive). To `COc1ccc(-c2nc3n(c2Br)CCC3)cc1` belongs 45.3% (active); to `COc1cc(CNCCN(C)C)ccc1OCc1c(F)cccc1Cl`, -2.65% (inactive). The same measure for `Cc1onc(C(=O)NCc2ccc(F)cc2)c1[N+](=O)[O-]`: 4.59% (inactive). The same measure for `COc1ccccc1N(CC(=O)NC1CCCC1)C(=O)C1(C)CC(=O)N=C2C=CC(C)=CN21` (stereo not drawn): -3.56% (inactive); for `CCn1c(SCC(=O)Nc2nccs2)nnc1-c1ccco1`: -4.57% (inactive). As for `O=C(Cc1coc2ccc3ccccc3c12)NCc1cccs1`, the max response was 11.8% (active). The same measure for `CCOCCCN(C)C1CCN(C(=O)c2oc3ccccc3c2NC(=O)COc2cccc(C)c2)CC1`: -3.98% (inactive); for `Cc1ccc(C(=O)N/C(=C/C=C/c2ccccc2)C(=O)NCc2ccco2)cc1`: 13.9% (active); for `CC(NC(=O)Nc1ccc2c(c1)OCO2)c1ccncc1` (stereo not drawn): 11.1% (inactive). `CN(c1ccccc1)S(=O)(=O)c1ccc(C(=O)NCCc2ccccc2)cc1`: the max response was 11.2% (inactive). The same measure for `Cc1ccc(CNC(=O)C2(C(F)(F)F)C/C(=C\CCO)CCCO2)o1` (stereo not drawn): 7.26% (inactive); for `Cc1ccccc1C(=O)N1CCC(C(=O)Oc2ccc(C#N)cc2)CC1`: -2.38% (inactive). As for `CC(Oc1ccc(-c2ccccc2)c(F)c1)c1ccn(S(=O)(=O)c2cccc3ccccc23)n1` (stereo not drawn), the max response was -1.64% (inactive). The same measure for `Cc1cc(NC(=O)c2cc(-c3cccs3)on2)nn1Cc1ccc(Cl)cc1`: 9.8% (inactive); for `CCOC(=O)C1=C(C(=O)OCC)C(C(=O)OCC)N(S(=O)(=O)C(F)(F)F)c2ccccc21` (stereo not drawn): 2.14% (inactive).

Consider `CC(=O)N1c2ccccc2N(Cc2ccc([N+](=O)[O-])cc2)C(=O)C1(C)C`, for which the max response was 10.6% (inactive).

As to `CN(C)S(=O)(=O)c1cccc(C(=O)OCC(=O)N2CCCC2=O)c1`, the max response is -2.94% (inactive).

Regarding `COc1ccccc1N1CCN(C(=O)c2cc(-c3ccc(Cl)c(Cl)c3)on2)CC1`, the max response is -1.8% (inactive). To `COCCCN1C(=O)c2ccc(C(=O)Nc3ccc(OC)cc3OC)cc2C1=O` belongs 0.803% (inactive). The same measure for `CCn1cc(CN2CCC(n3nccc3NC(=O)CCCc3ccccc3)CC2)c(C)n1`: -2.15% (inactive). Take `O=C(NCc1ccco1)c1nc(-c2ccccc2)n(-c2ccccc2)n1`: the max response was -1.99% (inactive). As to `CN1/C(=C\C(=O)c2oc3ccccc3c2N)C(C)(C)c2ccccc21`, the max response was 5.01% (inactive).

In the case of `CCn1c2ccccc2c2cc(NC(=O)COC(=O)c3ccccc3Br)ccc21`, the max response was 1.49% (inactive). To `CCOC(=O)/C(C#N)=C/c1ccc(N2CCCCC2)cc1` belongs 40.9% (active).

As to `CN(Cc1ccccc1)C(=O)COc1ccccc1`, the max response is 41.1% (active). To `CN(C(=O)COc1ncnc2c1cnn2-c1ccccc1)C1CCCCC1` belongs 2.25% (inactive).

As for `CCCNC(=O)c1ccc(Cl)c(Cl)c1`, the max response was -2.92% (inactive). To `CCOc1cc(NC(=S)NCCCN(C)C)c(OCC)cc1NC(=O)C1CC1` belongs -1% (inactive). To `Cc1ccc(S(=O)(=O)Nc2ccc3ncccc3c2)cc1` belongs -2.27% (inactive); to `Brc1ccc(-c2csc(N/N=C/c3ccc4c(c3)OCO4)n2)cc1`, 17.6% (inactive); to `CNC(=O)C(NC(=O)c1ccccc1)=C(C)C`, 3.38% (inactive). The same measure for `CC(=O)N1C(=O)C2(Nc3ccccc3N2)c2ccccc21`: -2.2% (inactive).

In the case of `COCCNC(=O)/C(C#N)=C/c1nc(N(C)C)n(-c2ccc(F)cc2)c1Cl`, the max response is 6.45% (inactive). Take `O=C(CSc1nnnn1C1CCCC1)N1CCCCC1`: the max response is 27% (active).

As for `CCc1cc2cc(OC)ccc2nc1SCC(=O)Nc1cc(OC)c(OC)cc1C(=O)O`, the max response is -1.72% (inactive). To `CC(C)c1nc2sc3c(c2c(=O)n1N)CC(C)(C)OC3` belongs 11.6% (inactive). The same measure for `COc1ccc(/C(C)=N/N2CCOCC2)c(O)c1`: 26.7% (active); for `O=C1C(=O)N(CCCO)C(c2ccccc2)/C1=C(\O)c1ccc(Br)cc1` (stereo not drawn): 0.724% (inactive).

For `O=S(=O)(Cc1cc(Cl)nc(-c2cccnc2)n1)c1ccccc1`, the max response is -0.203% (inactive).

In the case of `O=C(/C=C/NCc1ccc(F)cc1)c1ccccc1`, the max response was 53.1% (active). On to `CC(=O)Nc1ccc(S(=O)(=O)N(C)c2nc3ccccc3nc2Cl)cc1`, for which the max response is 18% (inactive). The same measure for `CN1CCN(CCCCOc2ccccc2-c2ccccc2)CC1`: -2.52% (inactive).

Consider `COc1cc(CN2CCCN(C)CC2)c([N+](=O)[O-])cc1OC`, for which the max response was -2.2% (inactive). `COc1ccc(Cl)cc1NC(=O)Cn1nc(-c2ccc(C)cc2)n(C)c1=S`: the max response was 0.595% (inactive). The same measure for `CCCCNC(=O)CSc1nc2ccc(NC(=O)CSc3nnc(N)s3)cc2s1`: 2.41% (inactive); for `O=C(C1=C[C@H](c2coc3ccccc3c2=O)C[C@H](OCc2ccc(CO)cc2)O1)N1CCN(Cc2ccccc2)CC1`: 1.24% (inactive). The same measure for `CC(Oc1ccc(Cl)cc1Cl)C(=O)/C=C/N(C)C` (stereo not drawn): 2.24% (inactive).

For the molecule `C/C(=N\NC(=O)c1ccc(NS(=O)(=O)c2cccs2)cc1)c1ccc2ccccc2c1`, the max response is 7.4% (inactive).

In the case of `COc1cc(/C=N/NC(=O)c2ccoc2C)ccc1OCCN1CCCCC1`, the max response is 15.6% (inactive). The same measure for `CCOc1ccc(S(=O)(=O)N2CCN=C2Cc2ccccc2)cc1C`: -7.25% (inactive). The same measure for `Cc1ccnc(Nc2nc3ccccc3s2)n1`: 55.1% (active); for `Cc1ccccc1-c1nc(CS(=O)(=O)CC(=O)N2CCc3ccccc3C2)c(C)o1`: 0.61% (inactive); for `CNS(=O)(=O)c1cccc(C(=O)NCC2CCCCC2)c1`: -3.55% (inactive). With `Cc1cc(C(=O)CSc2nc(N)cc(=O)[nH]2)c(C)n1-c1cccc(F)c1`, the max response was 7.82% (inactive). The same measure for `Cc1cc(OCCCC(=O)NCCN2C(=O)S/C(=C\c3cccnc3)C2=O)ccc1Cl`: -1.74% (inactive); for `CC(=O)Nc1ccc(-c2csc(NC=C3C(=O)OC(C)(C)OC3=O)n2)cc1`: 19.8% (inactive).

Turning to `Cc1c(C(=O)NCC2CCCO2)sc2nc(-c3ccccc3)cn12` (stereo not drawn), the max response is 78.5% (active). To `CCC(C(=O)Nc1ccc2c(c1)OCCO2)c1ccccc1` (stereo not drawn) belongs 19.2% (active); to `COc1ccc(-n2c(SC)nc(O)cc2=O)cc1`, -4.06% (inactive); to `O=C(Nc1nnc(SCc2ccccc2Cl)s1)c1cccc([N+](=O)[O-])c1`, -4.31% (inactive). To `O=C(c1cc(-c2ccc(F)cc2)on1)N1CCN(c2ccc(F)cc2)CC1` belongs -2.49% (inactive); to `COc1ccc(OC)c(Nc2nc3ccccc3n3cnnc23)c1`, -2.88% (inactive); to `Cc1ccc(S(=O)(=O)C2(S(=O)(=O)c3ccc(C)cc3)CCCC2)cc1`, -2.93% (inactive). The same measure for `COc1ccc(N2CCN(C(=O)CSc3nnc4ncccn34)CC2)cc1`: -1.32% (inactive); for `Brc1ccc(C2CC(c3ccccc3)=Nc3ccccc3N2)cc1` (stereo not drawn): 43.8% (active); for `COc1cccc(NC(=S)N(Cc2ccc(C)cc2)Cc2ccccn2)c1`: 0.648% (inactive). For the molecule `CS(=O)(=O)N1CCN(c2cccc(Cl)n2)CC1`, the max response was -1.63% (inactive). The same measure for `CCOc1ccc(/C=N\NC(=O)c2c(C)nc3cc(C)ccn23)cc1`: 0.972% (inactive). The same measure for `Cc1cccc(CCNS(=O)(=O)c2ccc3c(c2)NC(=O)CO3)c1`: -8.72% (inactive); for `C=C(C)C(=O)O[C@H]1C/C(C)=C\C(=O)/C=C(\C)[C@H](O)[C@@H]2OC(=O)C(=C)[C@@H]21`: 41.8% (active). As to `O=C1CCCC(O)=C1N=Nc1ccc2ncsc2c1`, the max response is 49.2% (active). To `O=C(CN1CCCCCC1)Nc1ccc(Br)cc1[N+](=O)[O-]` belongs -2.43% (inactive); to `Cc1ccc(-c2cn(S(=O)(=O)c3cccc([N+](=O)[O-])c3)nc2N)cc1`, -2.07% (inactive). To `O=C(Nc1nc2ccccc2s1)c1ccc2c(c1)OCO2` belongs 16.2% (active); to `O=C1CN(C(=O)c2cc(F)cc(F)c2)c2ccccc2N1`, -6.12% (inactive); to `COc1cc(OC)cc(C(=O)NC(=S)N2CCN(c3ccc(C(F)(F)F)cc3[N+](=O)[O-])CC2)c1`, 4.72% (inactive). The same measure for `COc1ccc(NS(=O)(=O)c2cc3c(cc2C)N(C(C)=O)CCO3)cc1`: -2.57% (inactive); for `Cc1ccc(C(C)C)cc1OCC(=O)Nc1ccccc1N1CCCC1`: -0.789% (inactive); for `COc1ccccc1CCNS(=O)(=O)c1cn(C)nc1C`: 1.23% (inactive).

Regarding `COc1ccc(CCNC(=S)NC(=O)/C=C/c2ccc(C)cc2)cc1OC`, the max response was 9.56% (inactive). The same measure for `COc1cc(NC(=S)N2CCCC(C)C2)cc(OC)c1OC` (stereo not drawn): -2.44% (inactive); for `COCCCNC(=S)N(CCN(C)C)Cc1cc2cc3c(cc2[nH]c1=O)OCCO3`: 6.79% (inactive); for `Cc1cc(C)c2oc(C(=O)Nc3ccc(S(=O)(=O)Nc4nccc(C)n4)cc3)cc(=O)c2c1`: 5.57% (inactive). The same measure for `C/C(CC(=O)NCc1ccc(Cl)cc1)=N\NC(=O)COc1ccc(C)cc1Br`: -1.26% (inactive); for `Cc1ccccc1NC(=O)C(C)c1ccc(-c2ccccc2)c(F)c1` (stereo not drawn): -5.36% (inactive).
